Results published in the supplement of paper PMC8975748.
Counter-ions that a name gives are not always drawn. ± gives the standard deviation of the averaged measurements.

Legend:
[1] = system: Saccharomyces cerevisiae BY4741 SeMeCo community; test: mean cell size (pixel area) (pixels); higher = larger cells; settings: 10 µM; 24 h; SM minimal medium
How it was run: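 Mean cell pixel area per well was determined by automated confocal microscopy with Harmony analysis of paraformaldehyde-fixed cells. The cells, a Saccharomyces cerevisiae BY4741 community of four plasmids that each complement one auxotrophy and carry a fluorescent marker, were incubated for 24 h with drug at a final 10 µM in SM medium in 384-well plates. Numbers are averaged over 3 replicates. Same SeMeCo high-content imaging drug screen: Selleck FDA-approved drugs at 10 µM, 24 h in SM medium, 384-well plates, 3 replicates.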

[2] = system: Saccharomyces cerevisiae BY4741 SeMeCo community; test: z-score of prototroph abundance vs DMSO median; higher = larger share of this subpopulation than in DMSO controls; settings: 10 µM; 24 h; SM minimal medium; subpopulation (auxotrophy): Prototroph
How it was run: (§1)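 Scoring was based on each subpopulation's abundance, expressed as a z-score against the vehicle-well median. A Saccharomyces cerevisiae BY4741 community with four plasmids, each restoring one auxotrophy and encoding a distinct fluorescent protein, was pre-grown overnight to OD600 1.0, diluted to 0.3, and added at 70 µl to 384-well plates acoustically predosed with library drugs (10 µM final). It then grew 24 h in minimal SM medium before paraformaldehyde fixation and automated confocal microscopy, with single-auxotroph fluorescent strains setting thresholds and autofluorescence correction.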

[3] = system: Saccharomyces cerevisiae BY4741 SeMeCo community; test: z-score of subpopulation abundance vs DMSO median, subpopulation auxotrophic for M; higher = larger share of this subpopulation than in DMSO controls; settings: 10 µM; 24 h; SM minimal medium; subpopulation (auxotrophy): M
How it was run: as §1

[4] = system: Saccharomyces cerevisiae BY4741 SeMeCo community; test: z-score of subpopulation abundance vs DMSO median, subpopulation auxotrophic for L; higher = larger share of this subpopulation than in DMSO controls; settings: 10 µM; 24 h; SM minimal medium; subpopulation (auxotrophy): L
How it was run: as §1

[5] = system: Saccharomyces cerevisiae BY4741 SeMeCo community; test: z-score of subpopulation abundance vs DMSO median, subpopulation auxotrophic for U; higher = larger share of this subpopulation than in DMSO controls; settings: 10 µM; 24 h; SM minimal medium; subpopulation (auxotrophy): U
How it was run: as §1

[6] = system: Saccharomyces cerevisiae BY4741 SeMeCo community; test: z-score of subpopulation abundance vs DMSO median, subpopulation auxotrophic for H; higher = larger share of this subpopulation than in DMSO controls; settings: 10 µM; 24 h; SM minimal medium; subpopulation (auxotrophy): H
How it was run: as §1

[7] = system: Saccharomyces cerevisiae BY4741 SeMeCo community; test: z-score of subpopulation abundance vs DMSO median, subpopulation auxotrophic for LU; higher = larger share of this subpopulation than in DMSO controls; settings: 10 µM; 24 h; SM minimal medium; subpopulation (auxotrophy): LU
How it was run: as §1

[8] = system: Saccharomyces cerevisiae BY4741 SeMeCo community; test: z-score of subpopulation abundance vs DMSO median, subpopulation auxotrophic for LM; higher = larger share of this subpopulation than in DMSO controls; settings: 10 µM; 24 h; SM minimal medium; subpopulation (auxotrophy): LM
How it was run: as §1

[9] = system: Saccharomyces cerevisiae BY4741 SeMeCo community; test: z-score of subpopulation abundance vs DMSO median, subpopulation auxotrophic for HM; higher = larger share of this subpopulation than in DMSO controls; settings: 10 µM; 24 h; SM minimal medium; subpopulation (auxotrophy): HM
How it was run: as §1

[10] = system: Saccharomyces cerevisiae BY4741 SeMeCo community; test: z-score of subpopulation abundance vs DMSO median, subpopulation auxotrophic for HU; higher = larger share of this subpopulation than in DMSO controls; settings: 10 µM; 24 h; SM minimal medium; subpopulation (auxotrophy): HU
How it was run: as §1

[11] = system: Saccharomyces cerevisiae BY4741 SeMeCo community; test: z-score of subpopulation abundance vs DMSO median, subpopulation auxotrophic for UM; higher = larger share of this subpopulation than in DMSO controls; settings: 10 µM; 24 h; SM minimal medium; subpopulation (auxotrophy): UM
How it was run: as §1

[12] = system: Saccharomyces cerevisiae BY4741 SeMeCo community; test: z-score of subpopulation abundance vs DMSO median, subpopulation auxotrophic for HL; higher = larger share of this subpopulation than in DMSO controls; settings: 10 µM; 24 h; SM minimal medium; subpopulation (auxotrophy): HL
How it was run: as §1

[13] = system: Saccharomyces cerevisiae BY4741 SeMeCo community; test: z-score of subpopulation abundance vs DMSO median, subpopulation auxotrophic for HLU; higher = larger share of this subpopulation than in DMSO controls; settings: 10 µM; 24 h; SM minimal medium; subpopulation (auxotrophy): HLU
How it was run: as §1

[14] = system: Saccharomyces cerevisiae BY4741 SeMeCo community; test: z-score of subpopulation abundance vs DMSO median, subpopulation auxotrophic for HLM; higher = larger share of this subpopulation than in DMSO controls; settings: 10 µM; 24 h; SM minimal medium; subpopulation (auxotrophy): HLM
How it was run: as §1

[15] = system: Saccharomyces cerevisiae BY4741 SeMeCo community; test: z-score of subpopulation abundance vs DMSO median, subpopulation auxotrophic for HUM; higher = larger share of this subpopulation than in DMSO controls; settings: 10 µM; 24 h; SM minimal medium; subpopulation (auxotrophy): HUM
How it was run: as §1

[16] = system: Saccharomyces cerevisiae BY4741 SeMeCo community; test: z-score of subpopulation abundance vs DMSO median, subpopulation auxotrophic for LUM; higher = larger share of this subpopulation than in DMSO controls; settings: 10 µM; 24 h; SM minimal medium; subpopulation (auxotrophy): LUM
How it was run: as §1

[17] = system: Saccharomyces cerevisiae BY4741 SeMeCo community; test: z-score of subpopulation abundance vs DMSO median, subpopulation auxotrophic for HLUM; higher = larger share of this subpopulation than in DMSO controls; settings: 10 µM; 24 h; SM minimal medium; subpopulation (auxotrophy): HLUM
How it was run: as §1

Row | SMILES | mean cell size [1] | z-score of prototroph abundance [2] | z-score of subpopulation abundance [3] | z-score of subpopulation abundance [4] | z-score of subpopulation abundance [5] | z-score of subpopulation abundance [6] | z-score of subpopulation abundance [7] | z-score of subpopulation abundance [8] | z-score of subpopulation abundance [9] | z-score of subpopulation abundance [10] | z-score of subpopulation abundance [11] | z-score of subpopulation abundance [12] | z-score of subpopulation abundance [13] | z-score of subpopulation abundance [14] | z-score of subpopulation abundance [15] | z-score of subpopulation abundance [16] | z-score of subpopulation abundance [17]
1 | NCc1ccccc1CC(=O)N[C@@H]1C(=O)N2C(C(=O)O)=C(CSc3nnnn3CC(=O)O)CS[C@H]12 [Ceforanide] | 12.09 ± 0.042 | -0.53 | -0.21 | 2.29 | -0.98 | 2.15 | 0.89 | 1.65 | 1.01 | 0.2 | -0.41 | 2.92 | 0.38 | 0.46 | 0.56 | 2.06 | 1.14
2 | O=C(N[C@H](CO)[C@H](O)c1ccc([N+](=O)[O-])cc1)C(Cl)Cl [Chloramphenicol] | 12.5 ± 0.17 | -0.39 | 0.86 | 0.12 | -0.21 | -0.01 | -0.22 | 0.1 | -0.25 | 0.66 | -0.39 | 0.18 | -0.24 | 0.01 | 0.42 | 0.23 | 0.45
3 | CN[C@H]1CC[C@@H](c2ccc(Cl)c(Cl)c2)c2ccccc21 [Sertraline HCl] | 12.4 ± 0.056 | 1.15 | 0.18 | -0.29 | -0.41 | -1.14 | -0.7 | -0.97 | -0.87 | -1.26 | -0.56 | -0.5 | -0.32 | -0.66 | -0.4 | -1.09 | -0.97
4 | CO[C@@]1(NC(=O)C(C(=O)O)c2ccc(O)cc2)C(=O)N2C(C(=O)O)=C(CSc3nnnn3C)CO[C@@H]21 (stereo not given in full) [Latamoxef sodium] | 12.7 ± 0.16 | 0.35 | 0.17 | -0.05 | -0.29 | – | -0.08 | -0.29 | -0.22 | 0 | -0.41 | -0.07 | 0.4 | 0.83 | -0.43 | -0.71 | 0.61
5 | Cc1ccc(C(=O)C(C)CN2CCCCC2)cc1 (stereo not given) [Tolperisone HCl] | 12.6 ± 0.14 | 1.01 | 0.72 | -0.42 | -0.15 | -0.79 | -0.75 | -0.14 | -0.34 | -0.2 | -0.03 | -0.34 | -0.71 | -0.48 | -0.56 | -0.71 | -0.57
6 | Oc1c(Cl)cc(Cl)cc1Sc1cc(Cl)cc(Cl)c1O [Bithionol] | 12.4 ± 0.28 | -1.81 | -3.78 | -1.47 | 1.53 | 6 | 1.88 | -1.62 | -0.03 | 5.87 | -0.68 | 3.98 | 2.39 | 4.37 | 3.51 | 2.62 | 2.92
7 | CC(C)Cc1ccc(C(C)C(=O)O)cc1 (stereo not given) [Ibuprofen Lysine] | 13 ± 0.042 | 3.98 | -0.7 | -0.17 | -3.65 | -0.2 | -4.01 | -0.77 | -1.04 | -2.64 | -4.66 | -0.13 | -1.49 | -0.36 | -3.01 | -2.47 | -1.27
8 | NC(=O)OCC(COC(N)=O)c1ccccc1 [Felbamate] | 12.33 ± 0.12 | 1.19 | -0.21 | -0.15 | -0.1 | – | -0.71 | -1.27 | -1.32 | -0.73 | -0.58 | -0.42 | -1.23 | -1.16 | -0.71 | -0.77 | -0.68
9 | COc1cc(C(C)=O)ccc1OCCCN1CCC(c2noc3cc(F)ccc23)CC1 [Iloperidone] | 12.4 ± 0.16 | -0.06 | 0.33 | 0.2 | -0.16 | – | -0.41 | 0.71 | 0.05 | -0.38 | -0.39 | 0.55 | -1.31 | 0.44 | -0.98 | 0.9 | -0.49
10 | CN(C)CCCN1c2ccccc2Sc2ccc(Cl)cc21 [Chlorpromazine HCl] | 12.3 ± 0.24 | -0.29 | 0.41 | -0.35 | 0.63 | – | -0.32 | 0.96 | 0.19 | -0.02 | 0.5 | -0.55 | -0.85 | 0.11 | 0.9 | 0.52 | 0.29
11 | O=c1[nH]c(=O)n([C@H]2C[C@H](O)[C@@H](CO)O2)cc1/C=C/Br [Brivudine] | 12.41 ± 0.042 | 0.4 | 0.48 | -2.11 | 0.12 | – | -0.22 | -1.47 | -0.22 | -0.94 | 0.16 | – | -0.95 | -1.12 | -0.74 | -0.74 | -1.13
12 | CC[C@H](C)[C@H](N)C1=N[C@H](C(=O)N[C@@H](CC(C)C)C(=O)N[C@H](CCC(=O)O)C(=O)N[C@H](C(=O)N[C@H]2CCCCNC(=O)[C@H](CC(N)=O)NC(=O)[C@@H](CC(=O)O)NC(=O)[C@H](Cc3cnc[nH]3)NC(=O)[C@@H](Cc3ccccc3)NC(=O)[C@H]([C@@H](C)CC)NC(=O)[C@@H](CCCN)NC2=O)[C@@H](C)CC)CS1 [Bacitracin] | 12 ± 0.24 | -2.14 | -0.01 | 1.05 | 0.29 | 3.13 | 0.64 | 1.28 | 1.2 | 2.07 | 0.03 | 3.67 | 3.61 | 1.35 | 1.59 | 0.84 | 1.51
13 | O=c1[nH]cc(F)c(=O)[nH]1 [Fluorouracil (5-Fluoracil, 5-FU)] | 13.9 ± 0.2 | -10.5 | -2.62 | -0.27 | 0.26 | 13.4 | 0.59 | 0.7 | 18.4 | 8.79 | 2.82 | 6.71 | 10.4 | 22.3 | 12.3 | 3.63 | 22.5
